High-throughput results from PubChem.
Most compounds without a hit are left out; they make up all but 0.8% or so of the library.
MT1-MMP txn act – activates MT1-MMP transcription. HT1080 MT1-MMP promoter luciferase reporter, luminescence, overnight; hits give high values. activation factor at 10 µM. 0.16% of 86,000 active. AID 750;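 active = activation factor of at least 2 for MT1-MMP transcription at 10 µM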
HePTP inhibitor – blocks human HePTP tyrosine phosphatase | P35236 | recombinant HePTP phosphatase activity, OD absorbance | inhibition, % at 20 µM | 0.64% of 110,000 active | AID 521; in the data active = inhibition above about 50%
Smad3 FoxH1 inh – inhibitors of human Smad3 transcription factor binding; TR-FRET Smad3/Dy647-FoxH1 peptide binding, europium anti-His; inhibition, % at 25 µM; 0.29% of 88,000 active; AID 630;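 active = compounds that reduce the energy-transfer binding signal between the protein and its labelled peptide by more than half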
TNAP act DEA – activates human TNAP at intermediate phosphate acceptor concentration; 64,000 tested, under 10 active; activation factor at 20 µM; purified TNAP, CDP-star luminescence, 100 mM DEA, 30 min; hits give high values; scale: 0 levamisole-inhibited, 1 vehicle-only enzyme; P05186;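 active = activation factor of at least 2 at 20 µM, relative to controls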
E coli RNAP – Escherichia coli RNA polymerase inhibition; E. coli RNA polymerase, fluorescence transcription assay; inhibition, %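 (tested at 10 µM)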; P0A8V2; 0.2% of 62,000 active; in the data active = inhibition above about 20%
A number is an active result; [ ] = dose if it differs, or a comment.

What do the screens show for `CCOc1ccc(C=Nc2ccc3c(c2)nc(C)n3C)cc1`?
HePTP inhibitor: inactive

Results for CN(C)Cc1c(O)ccc2[nH]cnc12 ?
MT1-MMP txn act: inactive; HePTP inhibitor: inactive; Smad3 FoxH1 inh: inactive; TNAP act DEA: inactive; E coli RNAP: inactive

What do the screens show for `O=C1C2ON(c3ccccc3)C(c3cccc([N+](=O)[O-])c3)C2C(=O)N1Cc1ccccc1` (centres undefined)?
HePTP inhibitor: inactive

What do the screens show for `COc1ccccc1N1C(=O)NC(=O)C(=Cc2cc(OC)c(O)c([N+](=O)[O-])c2)C1=O`?
HePTP inhibitor: inactive

What do the screens show for `NC(N)=NC(N)=Nc1ccccc1` (tested in a mixture with another compound)?
Smad3 FoxH1 inh: 60.2

Results for O=C(O)C(Cc1ccccc1)N1C(=O)/C(=C/c2ccc(Cl)cc2Cl)SC1=S (centres undefined) ?
HePTP inhibitor: inactive

What do the screens show for `CCOC(=O)C1=C(C)N=c2s/c(=C\c3ccc([N+](=O)[O-])o3)c(=O)n2C1c1ccc(OC)cc1` (centres undefined)?
HePTP inhibitor: 51.9

What do the screens show for `c1ccc2c[n+](CCCC[n+]3ccc4ccccc4c3)ccc2c1`?
Smad3 FoxH1 inh: 50.6

How did O=C(O)CCCN1C(=O)/C(=C\c2ccc(-c3cccc([N+](=O)[O-])c3)o2)SC1=S do in these assays?
HePTP inhibitor: 97

Results for Cc1ccc(C)n1/N=C1\NC(=O)CS1 ?
HePTP inhibitor: 99.4

Results for CCOC(=O)C1=C(C)N=c2s/c(=C\c3cccs3)c(=O)n2C1c1ccc(OC)cc1 (centres undefined) ?
HePTP inhibitor: inactive

How did Cc1ccc(Cn2c3ccccc3c3cn[nH]c(=O)c32)cc1 do in these assays?
MT1-MMP txn act: inactive; HePTP inhibitor: inactive; Smad3 FoxH1 inh: inactive; TNAP act DEA: inactive; E coli RNAP: 74

What do the screens show for `Cc1ccsc1/C=N/Nc1nc(Cl)c(Cl)cc1Cl`?
MT1-MMP txn act: inactive; Smad3 FoxH1 inh: inactive

How did Cc1ccccc1N=C1NC(=O)CS1 do in these assays?
MT1-MMP txn act: inactive; HePTP inhibitor: inactive; Smad3 FoxH1 inh: inactive; TNAP act DEA: inactive; E coli RNAP: inactive

What do the screens show for `CCCNC(=O)c1c(NC(=O)C2COc3ccccc3O2)sc2c1CCCC2` (centres undefined)?
MT1-MMP txn act: inactive; Smad3 FoxH1 inh: inactive

What do the screens show for `CSC1(SC2=NCCN2)SC2(NCCN2)S1`?
Smad3 FoxH1 inh: 81.1

How did CC(=O)NN1C(=O)/C(=C/c2cc3c(cc2[N+](=O)[O-])OCO3)SC1=S do in these assays?
HePTP inhibitor: 93

Results for COc1cc(/C=C2\C(=O)NC(=S)N(c3ccccc3)C2=O)cc([N+](=O)[O-])c1O ?
HePTP inhibitor: 59

What do the screens show for `O=C(O)CCN1C(=O)/C(=C/c2ccc(-c3ccc([N+](=O)[O-])cc3)o2)SC1=S`?
HePTP inhibitor: inactive

Results for O=C(Cc1cccc2ccccc12)N/N=C/c1ccc(OC(=O)/C=C/c2ccco2)cc1 ?
MT1-MMP txn act: inactive; Smad3 FoxH1 inh: inactive

How did COc1ccc(C2C(C(C)=O)=C(C)N=c3s/c(=C\c4ccccc4OC)c(=O)n32)c(OC)c1 (centres undefined) do in these assays?
HePTP inhibitor: inactive

How did COc1ccc(C2CC(c3ccccc3)=NN2c2ccc([N+](=O)[O-])cc2)cc1 (centres undefined) do in these assays?
HePTP inhibitor: inactive

Results for O=C(CSc1nc2ccc([N+](=O)[O-])cc2s1)NCc1ccccc1 ?
HePTP inhibitor: inactive

What do the screens show for `O=C(C[N+]12CN3CN(CN(C3)C1)C2)c1ccc(-c2ccccc2)cc1`?
Smad3 FoxH1 inh: 76.6

What do the screens show for `CCOC(=O)NC1(Nc2ccc(Cl)cn2)Oc2ccccc2O1`?
MT1-MMP txn act: inactive; HePTP inhibitor: inactive; Smad3 FoxH1 inh: inactive; TNAP act DEA: inactive; E coli RNAP: 25.3

Results for CCOC(=O)c1ccc(N2NC(=O)/C(=C/c3ccc4c(c3)OCO4)C2=O)cc1 ?
HePTP inhibitor: 100

How did O=C(O)c1ccc(-c2ccc(/C=C3\SC(=S)N(c4ccc([N+](=O)[O-])cc4)C3=O)o2)cc1 do in these assays?
HePTP inhibitor: 103

What do the screens show for `CC(=O)Nc1sc2c(c1C#N)CCCCC2`?
MT1-MMP txn act: inactive; HePTP inhibitor: inactive; Smad3 FoxH1 inh: inactive; TNAP act DEA: inactive; E coli RNAP: 21.8

How did O=C(Nc1nc2ccc(Cl)cc2s1)c1cccc(F)c1 do in these assays?
HePTP inhibitor: inactive

How did COC(=O)C1=NN(C(=O)c2cccc(Br)c2)C(O)(c2ccccc2)C1 (centres undefined) do in these assays?
HePTP inhibitor: inactive

What do the screens show for `Cc1ccc(C(=O)Nc2ccc(NC(=O)c3ccco3)cc2)cc1C`?
HePTP inhibitor: inactive

What do the screens show for `COC(=O)c1cc(C(=O)NC2CCSC2=O)cc([N+](=O)[O-])c1` (centres undefined)?
HePTP inhibitor: 102

What do the screens show for `COC(=O)C1(Cc2ccccc2)C=C2C(=C(C(C)C)C(=O)C2C)CN1` (centres undefined)?
MT1-MMP txn act: 2.1

How did Cc1ccccc1C1=N/C(=C\c2ccc(Br)o2)C(=O)O1 do in these assays?
HePTP inhibitor: 59.5

Results for CCOC(=O)c1c2c(n(C)c1COC)C(=O)C(=O)c1ccc(Br)cc1-2 ?
MT1-MMP txn act: inactive; Smad3 FoxH1 inh: 75.4

What do the screens show for `CCCCOc1ccc(C(=O)N2c3ccccc3CC2C)cc1` (centres undefined)?
HePTP inhibitor: 104.0

How did O=C1/C(=C\c2ccc(-c3ccc([N+](=O)[O-])cc3)o2)SC(=S)N1c1ccc(O)cc1 do in these assays?
HePTP inhibitor: inactive

What do the screens show for `Cn1c(=O)c(C(=O)Nc2ccccc2O)c(O)c2ccccc21`?
HePTP inhibitor: inactive

Results for CN1CCN(Cc2c(O)ccc3occ(C(=O)c4ccccc4)c23)CC1 ?
MT1-MMP txn act: inactive; HePTP inhibitor: inactive; Smad3 FoxH1 inh: inactive; TNAP act DEA: inactive; E coli RNAP: inactive

What do the screens show for `CC1=NC(=O)C(N=Nc2cccc(O)c2)N1c1ccccc1` (centres undefined)?
MT1-MMP txn act: 2; Smad3 FoxH1 inh: inactive

Results for C=CCN1C(=O)/C(=C/c2ccc(C)cc2)C(=O)NC1=S ?
HePTP inhibitor: inactive

How did COc1cc(/C=N\NC(=O)COc2cccc(Cl)c2)ccc1OC(=O)c1cc(OC)c(OC)c(OC)c1 do in these assays?
HePTP inhibitor: inactive

Results for O=C(O)CCN1C(=O)/C(=C\C(Cl)=C/c2ccc([N+](=O)[O-])cc2)SC1=S ?
HePTP inhibitor: 102

Results for O=C(c1ccccc1Cl)N1CCN(c2ccc(Cl)cc2)CC1 ?
HePTP inhibitor: inactive

Results for CC1CCc2c(sc(NC(=O)c3cccc(C(=O)O)c3)c2C(N)=O)C1 (centres undefined) ?
HePTP inhibitor: 103

What do the screens show for `Cc1cccc(CSc2nc3c(cc2C#N)CCC3)c1`?
MT1-MMP txn act: inactive; Smad3 FoxH1 inh: 57.6[fluorescence artefact?]

What do the screens show for `NC(N)=Nc1ccc(-c2ccc(N=C(N)N)cc2)cc1`?
Smad3 FoxH1 inh: inactive

What do the screens show for `CCC(=O)Nc1sc2c(c1C#N)CCCCC2`?
Smad3 FoxH1 inh: inactive

How did O=C(O)CN1C(=O)/C(=C\c2cc([N+](=O)[O-])ccc2Cl)SC1=S do in these assays?
HePTP inhibitor: inactive
